Sampled rows, rich in hits. Any-hit rate of the full collection: about 1.3%.
CCT modulator – High-Throughput Screening for Modulators of Cytosolic Chaperonin Activity. purified chaperonin ATPase assay, HTRF ADP detection, 30 min. activity change, % (test concentration not listed), hits read low. actives 0.3% (n = 360,000). AID 651819, 2012; in the data active = activity change below about -30%
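Nucleotide hydrolysis assay: TRiC at 20–40 nM final (set by batch activity) with 10 uM ATP, 30 min at 37 °C, in presence of 76 uM compound. Detection by competitive ADP HTRF, 30 min ambient.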
pAkt inh – HTS Assay for Inhibitors of Akt Phophorylation: Primary Screen; Neuro2A IGF-stimulated pAkt S473 HTRF, 20 min; hits give low values; actives 0.32% (n = 360,000); AID 651550, 2012; activity change, % for hits at 50 µM; in the data active = activity change below about -80%; inconclusive = mostly about -51% to -80%
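Neuro2A cells in DMEM with 0.5% FBS, overnight at 37 deg C, given compound at single 50 µM final, then IGF (6 nM final) for 20 min at 37 deg C. Lysed; phospho-Akt Ser473 by HTRF after 24 h, 665/615 ratio.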
Six1-Eya2 blk – qHTS Assay for Inhibitors of the Six1/Eya2 Interaction; activity change, % (concentration not given with the values); AlphaScreen GST-Six1/His-Eya2 binding, biochemical; hits give low values; Homeobox protein SIX1 (Homo sapiens) + Protein phosphatase EYA2 (Homo sapiens), …; actives 0.56% (n = 360,000)
Target sequence (O00167 whole entry, looked up): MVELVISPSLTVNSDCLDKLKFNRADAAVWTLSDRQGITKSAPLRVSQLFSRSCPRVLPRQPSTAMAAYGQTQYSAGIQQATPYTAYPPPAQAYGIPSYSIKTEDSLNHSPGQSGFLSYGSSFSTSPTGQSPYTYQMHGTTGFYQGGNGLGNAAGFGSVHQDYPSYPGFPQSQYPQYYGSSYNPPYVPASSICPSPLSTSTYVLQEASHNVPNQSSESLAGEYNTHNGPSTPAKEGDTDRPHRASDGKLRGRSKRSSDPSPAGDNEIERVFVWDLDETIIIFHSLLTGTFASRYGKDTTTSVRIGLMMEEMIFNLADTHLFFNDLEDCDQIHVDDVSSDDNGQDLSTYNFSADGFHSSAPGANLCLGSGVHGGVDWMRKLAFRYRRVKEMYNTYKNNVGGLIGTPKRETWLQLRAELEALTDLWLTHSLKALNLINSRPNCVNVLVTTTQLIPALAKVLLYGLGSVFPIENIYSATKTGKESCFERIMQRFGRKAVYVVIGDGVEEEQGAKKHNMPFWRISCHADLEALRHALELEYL
Target sequence (Q15475 whole entry, looked up): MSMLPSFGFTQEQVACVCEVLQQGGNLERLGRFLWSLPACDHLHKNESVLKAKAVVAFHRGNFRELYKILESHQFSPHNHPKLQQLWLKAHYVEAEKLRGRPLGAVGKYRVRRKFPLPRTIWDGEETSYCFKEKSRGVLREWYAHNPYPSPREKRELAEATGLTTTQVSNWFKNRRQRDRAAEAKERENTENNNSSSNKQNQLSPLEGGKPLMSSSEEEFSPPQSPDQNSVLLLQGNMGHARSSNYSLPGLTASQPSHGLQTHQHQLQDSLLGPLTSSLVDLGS
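Six1/Eya2 binding was read as AlphaScreen signal after compounds were pinned into GST-Six1 plus His-tagged Eya2 (5X stock 250/500 nM) in pH 8.0 Tris/NaCl/TCEP buffer, beads added, then incubated 1 h, 37 C, dark.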
CtBP-E1A inh – qHTS Assay for Inhibitors of the CtBP/E1A Interaction | actives 0.49% (n = 340,000) | activity change, % (test concentration not listed) | AID 651724, 2012 | AlphaScreen GST-E1A/His-CtBP binding, 1536-well; hits give low values | CtBP / adenovirus E1A interaction (AlphaScreen)
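AlphaScreen with 125 nM GST-E1A and 125 nM His-CtBP (5X stocks) in Tris pH 8.0, 300 mM NaCl, BSA, Tween 20, TCEP. Compounds preincubated 2 h at 37 deg C, then glutathione donor/nickel acceptor beads added for 1 h at 37 deg C in dark.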
Active calls of the source: *; i = inactive; ? = inconclusive; . = no result shown. Rule as the data show it, unless noted: active = activity change below about -65%; inconclusive = mostly about -30% to -63%; inactive = weaker than that. % is scaled to controls: 0 for no effect and ±100 for the full control effect.

SMILES | CCT modulator | pAkt inh | Six1-Eya2 blk | CtBP-E1A inh
O=C(N/N=C/c1ccccn1)c1ccncc1 | -1 | i | -75* | .
CCOC(=O)c1ccc(NC(=O)CCc2nc(-c3ccccc3)no2)cc1 | -1 | -101%* | 2 | 10
CCN(CC)S(=O)(=O)c1cccc2cccnc12 | 1 | . | 5 | -4
Cc1cc([N+](=O)[O-])nn1CC(=O)N/N=C/c1ccc(O)cc1O | -5 | i | -85* | ?
NC(=O)c1cc2ccccc2o/c1=N/NC(=O)c1cccs1 | -1 | i | ? | -26
COc1ccc(-c2cc(C(F)(F)F)c3c(n2)sc2c(O)cc(=O)[nH]c23)c(OC)c1 | -1 | i | ? | ?
COc1ccc(N2C(=O)CC(Cc3ccccc3OC)C2=O)cc1 (stereo not given) | 0 | i | -8 | 7
O=C(N=Nc1c(O)[nH]c2ccc([N+](=O)[O-])cc12)c1ccccc1Cl | 1 | i | -10 | .
O=S1(=O)CC(N2CCN(CCO)CC2)CN1Cc1cn(Cc2ccccc2C(F)(F)F)nn1 (stereo not given) | 3 | i | 9 | 4
Cc1ccccc1Nc1nc(Cl)nc(NC(C)(C)C)n1 | 1 | i | -8 | 4
O=C(NC(=S)NNC(=O)c1cnccn1)c1ccc(F)cc1 | -3 | i | -92* | .
CN1CCC(N(C)C(=O)c2cccc(S(=O)(=O)N3CCc4ccccc43)c2)CC1 | -1 | i | 3 | -5
Cc1[nH]c2ccccc2c1/C=N/NC(N)=S | -2 | i | -16 | -12
N#CC1=C(N)n2c(s/c(=C\c3ccco3)c2=O)=C(C#N)C1c1ccco1 (stereo not given) | -10 | i | -71* | ?
O=C(CN1C2CCCC1CC(NC(=O)c1ccccc1)C2)Nc1ccccc1 (stereo not given) | -2 | i | 5 | -4
CCOc1ccccc1NC(=O)N1C2CCCC1CC(NC(=O)C1CC1)C2 (stereo not given) | -2 | -88%* | 0 | 7
CCOc1ccc(/C=N/Nc2nc(C)cs2)c(O)c1 | -1 | i | -68* | ?
O=C(COc1ccc(C(=S)N2CCOCC2)cc1)N1CCCC1 | 0 | -124%* | 3 | 3
COCC(C)NC(=O)c1cccc(Cl)c1 (stereo not given) | 0 | -114%* | 8 | 8
COc1ccc(C(=O)c2ncc(C(F)(F)F)cc2Cl)cc1 | -146* | i | 7 | -24
O=C(N/N=C/C=C\c1ccco1)c1ccccn1 | 4 | i | -88* | 10
CN(CC(=O)Nc1ccc(F)cc1)c1ccc(S(=O)(=O)N2CCCC2)cn1 | -5 | i | -4 | 6
COc1ccc(C)cc1NC(=O)CSc1ccc(-c2sc(C)nc2C)nn1 | 0 | i | -18 | -15
O=C(c1ccc(=O)[nH]n1)N1CCN(S(=O)(=O)c2cccc(F)c2)CC1 | -2 | i | 18 | -24
CCCN(CC(=O)Nc1cc(Cl)cc(Cl)c1)CC(=O)Nc1ccc(F)c(F)c1F | -3 | i | -2 | 6
SMILES | CCT modulator | pAkt inh | Six1-Eya2 blk | CtBP-E1A inh
COc1ccc(CCNC(=O)CN2C(=O)C3(OCCCO3)c3ccccc32)cc1OC | 0 | -90%* | -2 | -7
CC(C)C(C(=O)NCC1CCCO1)N(C(=O)CNS(=O)(=O)c1ccccc1)C1CCCCC1 (stereo not given) | 2 | i | -4 | 3
CCOC(=O)C(CC)n1cnc2c(oc3ccccc32)c1=O (stereo not given) | 1 | -113%* | 0 | 5
COc1ccc(NC(=O)CN2CCC(NC(=O)c3ccco3)CC2)c([N+](=O)[O-])c1 | 0 | i | 1 | 0
Cn1c(SCC(=O)Nc2ccc(N3CCOCC3)cc2)nnc1-c1ccccc1 | -35* | i | -2 | -4
Cc1ccc(S(=O)(=O)N2CCN(c3cc4c(cc3[N+](=O)[O-])n(C)c(=O)n4C)CC2)cc1 | -54* | i | -15 | -15
O=C1C(=Cc2cn(-c3ccccc3)nc2-c2ccc(OCc3ccc(Cl)cc3)cc2)SC(=S)N1CCS(=O)(=O)O | 0 | i | -67* | ?
Cc1cccc(OCC(=O)NCC(=O)N/N=C/c2ccc(O)cc2O)c1 | 3 | i | -85* | .
Cc1cc(C(=O)OCC(=O)NC(C)c2ccc(F)cc2)c(C)o1 (stereo not given) | -1 | i | -6 | 22
CCN(CC(=O)NCc1ccc(F)cc1)C(=O)CN1CCN(c2cc(Cl)ccc2C)CC1 | -1 | i | -5 | -13
CNc1cccnc1C=NNC(N)=S | 0 | i | -88* | 0
O=C(CSc1ccccn1)N/N=C/c1cc([N+](=O)[O-])ccc1O | 2 | i | -88* | .
C=CCn1c(SCC(=O)Nc2ccc3c(c2)OCO3)nnc1-c1cc(Br)ccc1O | 1 | i | -85* | -92*
O=C(CNC(=O)c1ccc(F)cc1)N/N=C/c1cc(Br)ccc1OC(=O)/C=C/c1ccco1 | -1 | i | -23 | ?
COc1ccc(CNC(=O)Cn2c(=O)oc3ccccc32)cc1OC | -1 | i | 5 | 7
COc1cc2ccccc2cc1C(=O)N/N=C/c1cccnc1 | -35* | . | 20 | .
Cc1ccc(N(CC(O)Cn2c3ccccc3c3ccccc32)S(C)(=O)=O)cc1 (stereo not given) | -4 | i | 0 | 4
Cc1cc(C)n2c(NC3CCCC3)c(-c3cc4ccccc4o3)nc2n1 | -2 | i | 3 | 3
CCC(C)C(NC(=O)c1ccccc1)C(=O)N1CCN(C(=O)c2ccccc2)CC1 (stereo not given) | 1 | i | 2 | 1
C/C(=N/NC(=O)CN(c1ccccc1)S(=O)(=O)c1ccccc1)c1ccccc1O | -1 | i | -2 | .
O=C(CCN1C(=O)C2CC=CCC2C1=O)Nc1nc(-c2ccc(F)c(F)c2)cs1 (stereo not given) | 2 | i | 2 | -16
Cn1nc(C(=O)OCC(=O)NCCc2ccccc2)c2ccccc2c1=O | -32* | i | 2 | -1
COc1ccccc1/C=C\C(=O)NCC(=O)N/N=C/c1cccc(OC)c1O | 0 | i | ? | -89*
Cc1ccc(S(=O)(=O)N[C@H](C(=O)OCC(=O)NC(=O)c2cccn2C)C(C)C)cc1 | -1 | i | -15 | -19
O=C(CNC(=O)c1cccc([N+](=O)[O-])c1)NC1CCCc2ccccc21 (stereo not given) | 2 | i | 5 | 6
SMILES | CCT modulator | pAkt inh | Six1-Eya2 blk | CtBP-E1A inh
O=C(Nc1cccc(-c2cn3ccccc3n2)c1)c1cc2ccccc2oc1=O | -61* | i | -1 | -8
O=C(c1ccccc1)c1nn(-c2ccc(Cl)cc2)c(=O)cc1C(F)(F)F | -2 | i | -15 | ?
Cc1ccnc2c1ccc1cccnc12 | 1 | i | -81* | -92*
CC(C)CCN1CN(S(=O)(=O)c2cccs2)c2nc3ccccc3nc21 | -2 | -107%* | 1 | 0
CCc1cnc(Nc2nc(C(N)c3ccccc3Cl)cs2)nc1 (stereo not given) | 1 | i | ? | ?
Cc1nonc1NC(=O)CSc1nc2cc(Cl)ccc2c2c1CCCC2 | -5 | -94%* | 2 | 8

Screens from PubChem.
